Assay results taken from PubChem BioAssay (NCI).
Compounds without any hit were thinned out: in the full panel of roughly 79,000, 15% have a hit. Active and inactive are the calls of the source. No stated cut-off is given here; in the data, active means growth inhibition above about 70%; inactive means the rest.

Experiment: NCI Yeast Anticancer Drug Screen. Data for the bub3 strain (AID 167)
Conditions: S. cerevisiae bub3 mutant strain, at 50.0 µM, hits give high values
Outline: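 Compounds were applied to a genetically altered yeast strain carrying a cell-cycle control defect. Growth inhibition was scored against vehicle-treated controls.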

SMILES	growth inhibition
CC(=O)[O][Ga]([Br])[O]C(C)=O	15.7% (inactive)
CCOC(=O)C(NC(=O)c1ccccc1)(N1CCN(c2cc3c(cc2F)c(=O)c(C(=O)O)cn3CC)CC1)C(F)(F)F (configuration not stated)	-14.2% (inactive)
O=c1cc[nH]c2ccc(Cl)cc12	-7.1% (inactive)
CN(C)C(=S)OCC(C)(C)C	3.4% (inactive)
CC(=O)NC(Cc1ccccc1)C(=O)Nc1ccccc1C (configuration not stated)	7.75% (inactive)
CCCCCn1[nH]nc(C(=O)OC)c1=O (tested in a mixture with another compound)	30.5% (inactive)
O=c1ccc(=O)c2c(=O)c3cc4[nH]c5ccccc5[nH]c4cc3c(=O)c12	-5.6% (inactive)
CCOC(=O)CSc1nc(-c2ccc(Cl)cc2)c(C#N)c(=O)[nH]1	8.85% (inactive)
COc1cc2c(cc1OC)C1CCc3ccccc3CN1CC2 (configuration not stated)	-15.8% (inactive)
CC(=O)Nc1ccc(C(=O)N2N=C(C)/C(=C/c3cccc([N+](=O)[O-])c3)C2=O)cc1	-21.9% (inactive)
COc1cccc(NC(=O)CC(=O)Nc2cccc(OC)c2)c1	10.1% (inactive)
O=C(O)C1C2CCC3C(C(=O)O)C3C21 (configuration not stated)	11.7% (inactive)
C=C1CCN(c2ccc([N+](=O)[O-])cc2)C1=O	10.3% (inactive)
CCOC(=O)C(=O)C(=O)NN(C)C1=NCCN1	6.55% (inactive)
Cc1cc(CC#N)c(CC#N)cc1C	-3.95% (inactive)
S=c1sc2cscc2s1	-3% (inactive)
Nc1cc(F)ccc1CC(=O)O	11.7% (inactive)
